The source made the active and inactive calls. Rule for the calls: active = hit-call score of the fitted dose curve at least 0.9, where 1 is the maximum; inactive = score below 0.9.

Holding throughout (details): mRNA level, 48 h; actives raise or lower the signal
Read-out in assay [1]: Bcl-2 (BID) gene, BID (gene 637)
Description: LTEA_HepaRG_BID: Life Technologies and Expression Analysis (LTEA) Assay for Bcl-2 (BID) gene using HepaRG (AID 2283476). Summed up:
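Gene expression by qRT-PCR in HepaRG cells after 48 h exposure, duplicate wells, eight half-log concentrations topping at 100 uM in 0.5% DMSO. Normalized to ACTB, GAPDH, POLR2A; bidirectional fitting relative to DMSO.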

Read-out in another assay: Caspase-3 (Homo sapiens) (UniProt P42574)
Description: LTEA_HepaRG_CASP3: Life Technologies and Expression Analysis (LTEA) Assay for cysteine-aspartic acid protease (CASP3) using HepaRG (AID 2283477). Summed up:
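In HepaRG liver cells dosed for 48 h at up to 100 uM (eight-point, duplicate), CASP3 expression changes are scored by qRT-PCR. Activity is fitted in both directions with 0.5% DMSO as baseline.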

Read-out in assay [2]: Cytochrome P450 (CYP24A1), CYP24A1 (gene 1591)
Description: LTEA_HepaRG_CYP24A1: Life Technologies and Expression Analysis (LTEA) Assay for Cytochrome P450 (CYP24A1) using HepaRG (AID 2283478). Summed up: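 Human liver HepaRG cultures receive each chemical for 48 h across an eight-point half-log series topping at 100 uM in 0.5% DMSO. Induction or suppression of CYP24A1 mRNA is scored relative to vehicle after housekeeping-gene normalization.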

Read-out in assay [3]: Cytochrome P450 (CYP1A2), CYP1A2 (gene 1544)
Description: LTEA_HepaRG_CYP1A2: Life Technologies and Expression Analysis (LTEA) Assay for Cytochrome P450 (CYP1A2) using HepaRG (AID 2283479). Summed up: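 Assesses CYP1A2 mRNA in human HepaRG liver cells after 48 h chemical exposure at up to 100 uM. Values come from qRT-PCR with bidirectional curve fitting relative to DMSO.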

Read-out in assay [4]: cysteine-aspartic acid protease (CASP8), CASP8 (gene 841)
Description: LTEA_HepaRG_CASP8: Life Technologies and Expression Analysis (LTEA) Assay for cysteine-aspartic acid protease (CASP8) using HepaRG (AID 2283480). Put shortly: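 Differentiated HepaRG cells in serum-free induction medium, 48 h exposure, eight-point half-log series from 100 uM in 0.5% DMSO, duplicates. CASP8 mRNA by qRT-PCR, normalized to ACTB, GAPDH, POLR2A; bidirectional fit versus DMSO.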

Read-out in assay [5]: Cytochrome P450 (CYP2B6), CYP2B6 (gene 1555)
Description: LTEA_HepaRG_CYP2B6: Life Technologies and Expression Analysis (LTEA) Assay for Cytochrome P450 (CYP2B6) using HepaRG (AID 2283481). Summed up: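 Using 48 h treatment of HepaRG cells in serum-free induction medium, concentrations spanned half-log steps from 100 uM in 0.5% DMSO vehicle. CYP2B6 mRNA induction or loss is scored by qRT-PCR against DMSO.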

Read-out in assay [6]: Cytochrome P450 2C19 (Homo sapiens) (UniProt P33261)
Description: LTEA_HepaRG_CYP2C19: Life Technologies and Expression Analysis (LTEA) Assay for CYP2C19 using HepaRG (AID 2283482). Summed up: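 Human HepaRG liver cells received test chemicals for 48 h (highest 100 uM, half-log dilutions in 0.5% DMSO). CYP2C19 mRNA induction or loss is read by multiplexed qRT-PCR and fitted in both directions versus vehicle.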

Read-out in another assay: CYP2C8 (gene 1558)
Description: LTEA_HepaRG_CYP2C8: Life Technologies and Expression Analysis (LTEA) Assay for CYP2C8 using HepaRG (AID 2283483). Summed up: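 Differentiated HepaRG cells in serum-free induction medium exposed 48 h in duplicate to 8 half-log concentrations from 100 uM in 0.5% DMSO. CYP2C8 mRNA by qRT-PCR normalized to ACTB, GAPDH, POLR2A; bidirectional fit versus DMSO.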

Read-out in the next assay: CYP2C9 (gene 1559)
Description: LTEA_HepaRG_CYP2C9: Life Technologies and Expression Analysis (LTEA) Assay for CYP2C9 using HepaRG (AID 2283484). Put shortly: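 Differentiated human HepaRG cells in serum-free induction medium were exposed 48 h to chemicals in 8-point half-log series from 100 uM (0.5% DMSO), in duplicate. CYP2C9 mRNA was measured by qRT-PCR, normalized to ACTB/GAPDH/POLR2A, with bidirectional fitting versus DMSO.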

Read-out in a further assay: CYP2E1 (gene 1571)
Description: LTEA_HepaRG_CYP2E1: Life Technologies and Expression Analysis (LTEA) Assay for CYP2E1 using HepaRG (AID 2283485). Put shortly: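 HepaRG cells, plated 48 h, then exposed 48 h in serum-free induction medium to eight half-log concentrations from 100 uM in 0.5% DMSO, duplicate. CYP2E1 mRNA by qRT-PCR, normalized to ACTB/GAPDH/POLR2A; bidirectional fit versus DMSO.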

Read-out in a further assay: CYP4A11 (gene 1579)
Description: LTEA_HepaRG_CYP4A11: Life Technologies and Expression Analysis (LTEA) Assay for CYP4A11 using HepaRG (AID 2283486). Summed up: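 Readout is CYP4A11 mRNA induction or suppression (qRT-PCR, ACTB/GAPDH/POLR2A normalization) in human HepaRG cells after 48 h chemical treatment, concentrations to 100 uM in 0.5% DMSO, fitted bidirectionally against vehicle.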

Read-out in assay [7]: Cytochrome P450 3A4 (Homo sapiens) (UniProt P08684)
Description: LTEA_HepaRG_CYP3A4: Life Technologies and Expression Analysis (LTEA) Assay for CYP3A4 using HepaRG (AID 2283487). Summed up: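 In a human hepatic line (HepaRG), duplicate wells were treated 48 h with up to 100 uM chemical in half-log dilutions. Endpoint: CYP3A4 mRNA induction or loss relative to 0.5% DMSO vehicle, by qRT-PCR.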

Read-out in assay [8]: DNA damage-inducible transcript 3 (DDIT3), DDIT3 (gene 1649)
Description: LTEA_HepaRG_DDIT3: Life Technologies and Expression Analysis (LTEA) Assay for DNA damage-inducible transcript 3 (DDIT3) using HepaRG (AID 2283488). Summed up: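 HepaRG cells, 48 h after plating, exposed 48 h in serum-free induction medium to 8 half-log concentrations up to 100 uM in 0.5% DMSO, in duplicate. DDIT3 mRNA measured by TaqMan qRT-PCR, normalized to ACTB, GAPDH and POLR2A. Fitted bidirectionally against DMSO.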

Read-out in assay [9]: Pro-epidermal growth factor (Homo sapiens) (UniProt P01133)
Description: LTEA_HepaRG_EGF: Life Technologies and Expression Analysis (LTEA) Assay for Epidermal growth factor (EGF) using HepaRG (AID 2283489). Summed up: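 EGF expression changes in human HepaRG cells are scored by bidirectional fitting relative to 0.5% DMSO controls. Chemicals are tested at eight half-log concentrations up to 100 uM for 48 h in serum-free induction medium.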

Read-out in assay [10]: Ezrin (EZR), EZR (gene 7430)
Description: LTEA_HepaRG_EZR: Life Technologies and Expression Analysis (LTEA) Assay for Ezrin (EZR) using HepaRG (AID 2283491). Summed up: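 Gain or loss of EZR mRNA is scored relative to 0.5% DMSO in human HepaRG cultures treated 48 h with test chemicals in duplicate, eight half-log concentrations from 100 uM.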

Read-out in assay [11]: Cytochrome P450 3A7 (Homo sapiens) (UniProt P24462)
Description: LTEA_HepaRG_CYP3A7: Life Technologies and Expression Analysis (LTEA) Assay for CYP3A7 using HepaRG (AID 2283492). Put shortly:
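Cells were thawed, plated, cultured 48 h, then treated for a further 48 h with chemicals (eight-point half-log series from 100 uM, 0.5% DMSO). RNA was isolated and CYP3A7 expression quantified by qRT-PCR normalised to ACTB, GAPDH and POLR2A.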

Read-out in another assay: CYP3A5 (gene 1577)
Description: LTEA_HepaRG_CYP3A5: Life Technologies and Expression Analysis (LTEA) Assay for CYP3A5 using HepaRG (AID 2283493). Summed up:
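HepaRG cells, plated 48 h then in serum-free induction medium, dosed in duplicate for 48 h with eight half-log concentrations up to 100 uM in 0.5% DMSO. Gene mRNA by Fluidigm TaqMan qRT-PCR, normalized to ACTB, GAPDH, POLR2A.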

Read-out in assay [12]: Fatty Acid-Binding Protein 1 (FABP1), FABP1 (gene 2168)
Description: LTEA_HepaRG_FABP1: Life Technologies and Expression Analysis (LTEA) Assay for Fatty Acid-Binding Protein 1 (FABP1) using HepaRG (AID 2283494). Put shortly:
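Differentiated human HepaRG cells exposed 48 h in serum-free induction medium to eight half-log concentrations up to 100 uM (0.5% DMSO), duplicate. FABP1 mRNA by qRT-PCR, normalised to ACTB, GAPDH, POLR2A; bidirectional fitting against DMSO.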

Read-out in assay [13]: Cytochrome P450 4A22 (Homo sapiens) (UniProt Q5TCH4)
Description: LTEA_HepaRG_CYP4A22: Life Technologies and Expression Analysis (LTEA) Assay for Cytochrome P450 4A22 (CYP4A22) using HepaRG (AID 2283495). Summed up:
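Cryopreserved HepaRG cells, plated and cultured 48 h, then switched to serum-free induction medium and treated 48 h (duplicates, up to 100 uM, half-log steps, 0.5% DMSO). Expression change of CYP4A22 was fitted bidirectionally against vehicle.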

Read-out in assay [14]: Early growth response protein 1 (EGR1) transcription factor, EGR1 (gene 1958)
Description: LTEA_HepaRG_EGR1: Life Technologies and Expression Analysis (LTEA) Assay for Early growth response protein 1 (EGR1) transcription factor using HepaRG (AID 2283490). Summed up:
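Differentiated HepaRG cells in serum-free induction medium exposed 48 hours, duplicate, to 8 half-log concentrations up to 100 uM in 0.5% DMSO. EGR1 mRNA measured by TaqMan qRT-PCR, normalized to ACTB, GAPDH, POLR2A; bidirectional fit versus DMSO.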

Sequence of Cytochrome P450 3A7 (Homo sapiens) (P24462 whole entry, looked up): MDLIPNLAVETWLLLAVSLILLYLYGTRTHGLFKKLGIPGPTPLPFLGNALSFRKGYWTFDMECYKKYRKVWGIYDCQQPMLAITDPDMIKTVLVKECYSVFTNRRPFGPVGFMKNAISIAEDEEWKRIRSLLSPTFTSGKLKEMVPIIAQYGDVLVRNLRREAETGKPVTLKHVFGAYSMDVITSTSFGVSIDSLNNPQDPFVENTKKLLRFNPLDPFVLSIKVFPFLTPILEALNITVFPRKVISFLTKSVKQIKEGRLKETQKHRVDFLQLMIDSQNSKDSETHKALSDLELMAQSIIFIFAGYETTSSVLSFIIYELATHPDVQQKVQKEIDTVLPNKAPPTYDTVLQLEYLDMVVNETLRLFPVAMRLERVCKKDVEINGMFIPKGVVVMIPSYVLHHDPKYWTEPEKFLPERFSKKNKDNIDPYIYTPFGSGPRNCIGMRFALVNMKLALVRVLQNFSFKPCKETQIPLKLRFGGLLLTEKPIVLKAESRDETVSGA
Sequence of Cytochrome P450 2C19 (Homo sapiens) (P33261 whole entry, looked up): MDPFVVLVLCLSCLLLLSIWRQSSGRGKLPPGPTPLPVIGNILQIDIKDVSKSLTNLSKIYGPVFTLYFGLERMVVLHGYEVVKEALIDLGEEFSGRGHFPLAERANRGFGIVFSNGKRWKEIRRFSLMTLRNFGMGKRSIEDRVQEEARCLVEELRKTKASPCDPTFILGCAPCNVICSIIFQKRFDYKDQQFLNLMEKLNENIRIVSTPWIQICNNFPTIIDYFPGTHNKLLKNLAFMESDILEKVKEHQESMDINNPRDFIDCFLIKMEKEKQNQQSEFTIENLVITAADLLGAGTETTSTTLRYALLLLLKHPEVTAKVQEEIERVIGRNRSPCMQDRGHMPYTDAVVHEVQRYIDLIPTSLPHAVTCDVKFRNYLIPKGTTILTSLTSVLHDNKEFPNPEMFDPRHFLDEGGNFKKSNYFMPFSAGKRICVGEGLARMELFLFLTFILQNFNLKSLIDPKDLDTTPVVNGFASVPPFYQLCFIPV
Sequence of Cytochrome P450 3A4 (Homo sapiens) (P08684 whole entry, looked up): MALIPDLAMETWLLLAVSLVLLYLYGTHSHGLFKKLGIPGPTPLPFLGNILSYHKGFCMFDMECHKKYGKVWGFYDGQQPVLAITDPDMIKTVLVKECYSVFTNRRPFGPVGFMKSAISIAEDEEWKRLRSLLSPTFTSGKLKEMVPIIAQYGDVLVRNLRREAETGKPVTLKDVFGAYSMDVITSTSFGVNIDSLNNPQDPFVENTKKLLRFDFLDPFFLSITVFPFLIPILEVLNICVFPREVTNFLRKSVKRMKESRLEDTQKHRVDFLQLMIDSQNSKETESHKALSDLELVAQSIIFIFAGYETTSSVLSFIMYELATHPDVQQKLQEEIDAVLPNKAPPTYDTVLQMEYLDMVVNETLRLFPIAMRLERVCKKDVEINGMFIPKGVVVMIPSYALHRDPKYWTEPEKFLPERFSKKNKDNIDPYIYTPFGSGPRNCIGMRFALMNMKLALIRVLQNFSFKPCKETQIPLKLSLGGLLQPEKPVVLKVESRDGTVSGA
Sequence of Caspase-3 (Homo sapiens) (P42574 whole entry, looked up): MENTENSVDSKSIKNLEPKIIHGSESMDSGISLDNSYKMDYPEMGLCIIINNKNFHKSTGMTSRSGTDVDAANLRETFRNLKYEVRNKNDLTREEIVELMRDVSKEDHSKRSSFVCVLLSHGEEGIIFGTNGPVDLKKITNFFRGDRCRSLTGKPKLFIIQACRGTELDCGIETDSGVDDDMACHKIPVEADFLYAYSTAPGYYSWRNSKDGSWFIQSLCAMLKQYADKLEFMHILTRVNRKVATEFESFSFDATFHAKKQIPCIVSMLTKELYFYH

With `CCOP(=S)(OCC)Oc1nc(Cl)n(C(C)C)n1`, the call (in assay [1]; with Caspase-3 (Homo sapiens); in [2]; in assay [4]; with CYP2C8 (gene 1558); in the assay with CYP2C9 (gene 1559)) was inactive. Further, the call (in [8]; in assay [9]; in assay [10]; in assay [11]; with CYP3A5 (gene 1577); in assay [12]) was inactive. Moreover, the AC50 (usually the concentration at which the activity in the assay is half-maximal) is 11.3 µM (active) in [3]; 1.78 µM (active) in assay [5]; 12.7 µM (active) in assay [6]; 26.5 µM (active) in the assay with CYP2E1 (gene 1571); 42.3 µM (active) with CYP4A11 (gene 1579); 4.55 µM (active) in assay [7]. For the same compound, in assay [13], the AC50 was 35.9 µM (active).
As to `CC(C)N1C(=O)N(c2ccccc2)CSC1=NC(C)(C)C`, the compound was classed as inactive (in assay [1]; with Caspase-3 (Homo sapiens); in assay [2]; in assay [4]; in assay [9]; in assay [14]). The outcome (in assay [11]; with CYP3A5 (gene 1577)) was inactive. In addition, the AC50 in [3] is 50 µM (active); in assay [5], 89.3 µM (active); in [6], 11.4 µM (active); with CYP2C8 (gene 1558), 84.2 µM (active); with CYP2C9 (gene 1559), 83.3 µM (active); with CYP2E1 (gene 1571), 63.5 µM (active). For the same compound, the AC50 in the assay with CYP4A11 (gene 1579) was 67.6 µM (active); in [7], 12 µM (active); in assay [10], 50 µM (active); in assay [12] it was 44.8 µM (active); in assay [13], 63.6 µM (active).
Regarding `CNC(=O)Oc1cccc2ccccc12`, the compound was classed as inactive (in [1]; with Caspase-3 (Homo sapiens); in [3]; in assay [4]; in [6]; in the assay with CYP2C8 (gene 1558)). For the same compound, the outcome (with CYP2C9 (gene 1559); in the assay with CYP2E1 (gene 1571); in the assay with CYP4A11 (gene 1579); in assay [7]; in [8]; in assay [9]) was inactive. The outcome (in [14]; in assay [10]; in assay [11]; in the assay with CYP3A5 (gene 1577); in assay [12]; in assay [13]) was inactive. The AC50 in assay [2] was 0.0808 µM (active); in assay [5], 25.6 µM (active).

Values taken from PubChem BioAssay (EPA / NIEHS).
